Bioassay records: PubChem BioAssay, National Center for Advancing Translational Sciences (NCATS)
GLA spleen mod = alpha-galactosidase A (human) modulation. Potency, µM (doses to about 80 µM), usual class: inhibitors. P06280. human spleen homogenate, 4MU-alpha-Gal fluorescence, 40 min. 0.008% of 240,000 active
Target sequence (P06280 32-429 limits assumed): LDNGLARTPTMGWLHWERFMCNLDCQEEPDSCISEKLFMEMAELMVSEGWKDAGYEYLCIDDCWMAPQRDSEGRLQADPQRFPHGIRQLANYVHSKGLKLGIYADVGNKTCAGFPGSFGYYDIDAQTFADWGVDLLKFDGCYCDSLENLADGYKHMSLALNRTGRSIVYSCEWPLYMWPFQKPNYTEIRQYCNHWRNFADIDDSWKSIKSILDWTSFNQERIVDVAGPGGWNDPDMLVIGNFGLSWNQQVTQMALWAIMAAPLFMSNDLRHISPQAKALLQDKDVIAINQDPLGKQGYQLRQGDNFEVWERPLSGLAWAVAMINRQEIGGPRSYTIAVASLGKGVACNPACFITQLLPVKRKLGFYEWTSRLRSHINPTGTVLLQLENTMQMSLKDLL
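Human spleen homogenate (1 ug) was the enzyme source, with 4-methylumbelliferyl-alpha-D-galactopyranoside (1 mM final) in pH 5.0 citrate buffer with 0.01% Tween-20. Compounds were titrated; after 40 min at 37C, NaOH/glycine stop, 4-MU fluorescence read; AC50 from Hill fits.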
aGlu spleen mod = inhibitors or activators of human alpha-glucosidase in spleen homogenate; P10253; human spleen homogenate, 4-MU-alpha-glucoside fluorescence; Potency, µM (series often up to 79.9 µM), most hits filed as inhibitors; 0.006% of 240,000 active
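AC50 values come from Hill-equation fits of concentration-response data, normalized to no-enzyme and full-activity controls. Enzyme source: 1 ug human spleen homogenate; 1 mM fluorogenic 4-MU glucoside, pH 5.0 citrate buffer, 37 C, 40 min.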
GAA glycogen = GAA glycogen-cleavage inhibition or activation | 0.38% of 300,000 active | recombinant GAA, glycogen substrate, Amplex Red glucose oxidase fluorescence | Potency, µM (highest dose often 76.4 µM), actives largely listed as inhibitors | P10253;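 note: the screen sought inhibitors and activators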
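Recombinant enzyme (4 nM final) with compounds titrated up to 77 uM and bovine liver glycogen (30 ug) in citrate pH 5.0, 0.01% Tween-20, 37 C 40 min. Released glucose detected by Amplex Red/glucose oxidase (Ex 573/Em 610); AC50 from Hill fits.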
GLA inh pH 4.5 = blocks human alpha-galactosidase A at pH 4.5 | P06280 | purified enzyme, 4-MU-alpha-Gal fluorescence, pH 4.5 | activity change, negative = inhibition, % at 105 µM | 230,000 tested, under 10 active
GAA inh = alpha-glucosidase (human) inhibition. AID 1466. P10253. purified human GAA, 4-MU-alpha-glucoside fluorescence. 0.005% of 200,000 active. Potency, µM (top dose mostly 76.9 µM), most hits filed as inhibitors
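Endpoint fluorogenic read: 20 min room-temperature reaction of 4 nM human alpha-glucosidase with 400 uM 4-methylumbelliferyl-alpha-D-pyranoside, pH 5.0, quenched with 1M NaOH/1M glycine pH 10. AC50 from Hill modeling.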
N370S GC mod = inhibits or activates N370S mutant glucocerebrosidase. 0.092% of 330,000 active. Potency, µM (doses to about 59.4 µM), hits mostly inhibitors. N370S GC spleen homogenate, 4MU-glucoside fluorescence. P04062
A number is an active result; n = inactive; u = inconclusive; x = no result shown; [ ] = dose if it differs, or a comment. Rows were chosen to be rich in hits. Some 0.43% of all compounds tested hit in one or more screens of this group. Calls come from the whole dose curve; as a rule, active = well fitted curve in the direction sought with a large enough effect; inconclusive = small, poorly fitted or top-dose-only effect, or another doubt; inactive = no such curve, though single readings can be large; an effect the other way counts as inactive or inconclusive.

SMILES | GLA spleen mod | aGlu spleen mod | GAA glycogen | GLA inh pH 4.5 | GAA inh | N370S GC mod
Cc1ccccc1C(=O)NN1C(=O)CSC1=S | n | n | u | n | n | n
O=C1c2c(O)cc(O)cc2O[C@H](c2ccc(O)c(O)c2)[C@H]1O | n | n | u | n | n[15.4 µM] | n
COc1cccc(NC(=S)NNC(=O)C(C)n2nc(C)c([N+](=O)[O-])c2C)c1 (centres undefined) | n | n | 10µM | n | n | n
O=C(Nc1ccc(F)cc1)c1c(Cl)nc2ccccn12 | n | n | n | n | n | n
O=C(NNc1ccc(-c2csnn2)cc1)c1ccccc1C(F)(F)F | n | n | 9.9µM | n | n | n
COc1ccc(C2=Nn3c(nnc3-c3cccc(OC)c3OC)SC2)cc1 | n | n | x | x | x | n
O=S(=O)(c1ccc(NC(=S)N/N=C/c2ccc(O)c(O)c2)cc1)N1CCOCC1 | n | n | 25.1µM | n | x | n
Cc1cc(Nc2ccccc2)n(CCOC(=O)COc2ccccc2)n1 | n | n | 32µM | n | u | n
O=C(/C=C/c1ccc(O)c(O)c1)OC(Cc1ccc(O)c(O)c1)C(=O)O (centres undefined) | n | n | 2µM | n | x | n
CC[C@H](C)[C@H](NC(=O)[C@H](Cc1ccccc1)NC(=O)[C@H](CCC(=O)O)NC(=O)[C@H](CCCCN)NC(=O)[C@H](C)NC(=O)[C@H](C)NC(=O)[C@H](CCC(N)=O)NC(=O)CNC(=O)[C@H](CCC(=O)O)NC(=O)[C@H](CC(C)C)NC(=O)[C@H](Cc1ccc(O)cc1)NC(=O)[C@H](CO)NC(=O)[C@H](CO)NC(=O)[C@@H](NC(=O)[C@H](CC(=O)O)NC(=O)[C@H](CO)NC(=O)[C@@H](NC(=O)[C@H](Cc1ccccc1)NC(=O)[C@@H](NC(=O)CNC(=O)[C@H](CCC(=O)O)NC(=O)[C@H](C)NC(=O)[C@@H](N)Cc1cnc[nH]1)[C@@H](C)O)[C@@H](C)O)C(C)C)C(=O)N[C@@H](C)C(=O)N[C@@H](Cc1c[nH]c2ccccc12)C(=O)N[C@@H](CC(C)C)C(=O)N[C@H](C(=O)N[C@@H](CCCCN)C(N)=O)C(C)C | n | n | x | x | x | n
COc1cccc(NC(=O)NC2(C(F)(F)F)Oc3ccccc3O2)c1 | n | n | 8.91µM | n | n | n
C=CCc1cccc(/C=N/NC(=O)CN2CCN(Cc3ccccc3)CC2)c1O | n | n | x | x | x | n
COc1cc(C2CC(=O)Oc3c2c(=O)[nH]c2ccccc32)cc(OC)c1OC (centres undefined) | x | x | 50µM | x | x | x
Cc1ccnc(Nc2nc(-c3ccc(O)c(O)c3)cs2)c1 | x | x | 6.31µM | x | x | n
COc1cc(CN2CCN(C(=O)CC(C)C)CC2)cc(OC)c1O | n | n | 40µM | n | n | n
COc1cccc(-c2ccc3ncnc(N(C)C)c3c2)c1 | 50µM | n | x | x | x | n
O=C(NCC1CCCO1)NC1(C(F)(F)F)Oc2ccccc2O1 (centres undefined) | n | n | n | n | n | n
Cc1cc(Nc2nc3c(c(=O)n(C)c(=O)n3C)n2C)n(-c2ccc(Cl)cc2)n1 | n | n | 25µM | n | n | n
C=CC1=C2C=C(C3CC3)N(Cc3ccco3)C=C2C(=O)C(C)(OC(=O)c2ccco2)C1=O (centres undefined) | n[17.5 µM] | n[17.4 µM] | x | n | x | n[12.8 µM]
CCOC(=O)Cc1csc(NC(=O)NC2(C(F)(F)F)Oc3cc(Cl)c(Cl)cc3O2)n1 | n | n | 8.8µM | n | n | n
CC(C)CNC(=O)NC1(C(F)(F)F)Oc2ccccc2O1 | n | n | n | n | n | n
COc1ccc2c(c1)c(C(=O)N/N=C/c1ccc(Br)cc1)c(C)n2C | n | n | n | n | x | n
CCOC(=O)Nc1sc(NS(=O)(=O)c2ccc(C)cc2)nc1C | n | n | 28µM | n | u | x
COc1cccc(-c2nc(N(C)C)c3ccccc3n2)c1 | n | n | x | x | x | n
COc1ccc(C(=O)/C=C(\C)Nc2ccc3c(c2)OCO3)cc1 | n | n | 35.5µM | n | n | n
SMILES | GLA spleen mod | aGlu spleen mod | GAA glycogen | GLA inh pH 4.5 | GAA inh | N370S GC mod
CCOC(=O)Cc1csc(NC(=O)Cc2ccc(Cl)cc2)n1 | n | n | n | n | x | n
Cc1cccc(CNc2ccnc(-c3ccccc3Cl)n2)c1 | n | n | x | x | x | 7.08µM
Cc1cc(C)cc(N(CC(=O)NC2CCC(C)CC2)S(=O)(=O)c2c(C)[nH]c(=O)[nH]c2=O)c1 (centres undefined) | n | n | n | n | x | 0.4µM
CCc1nn2c(-c3ccccc3OC)ccnc2c1-c1ccc(F)cc1 | x | x | n | x | x | x
O=C1OCC(CO)(CO)N=C1NNc1ccccc1Cl | n | n | 28µM | n | n | n
Cn1c(CNc2ccccc2O)nc2ccccc21 | n | n | 14µM | n | n[15.4 µM] | n
COc1cc(OC)cc(-c2nnc3n2N=C(c2cc(OC)ccc2OC)CS3)c1 | n | n | x | x | x | n
COc1cc(/C=N/Nc2ccccn2)cc(OC)c1O | n | n | 18µM | n | n | n
O=C1CCCC/C1=C\Nc1ccc(O)cc1 | n | n | 8.84µM | n | n | u
CCOc1ccc(N(CC(=O)Nc2ccc(CC)cc2)S(=O)(=O)c2c(C)[nH]c(=O)[nH]c2=O)cc1 | x | x | n | x | x | 3.55µM
Cc1ccc(-c2nnc(Nc3ccc(O)cc3)c3ccccc23)cc1S(=O)(=O)N1CCN(C)CC1 | x | x | 15.8µM | x | x | x
COc1ccc(CNc2nc(-c3ccccc3)nc3ccccc23)cc1OC | x | x | n | x | x | 14µM
Cc1c(Cl)cccc1N1C(=O)CC(N(O)c2ccccc2)C1=O (centres undefined) | n | n | 20µM | n | n | n
COc1ccccc1N1CCN(/N=C/c2ccc(O)c(O)c2)CC1 | n | n | 2.8µM | n | n | n
CSCC[C@H](NC(=O)[C@@H](NC(=O)[C@H](CCC(=O)O)NC(=O)[C@H](CCSC)NC(=O)[C@H](CC(N)=O)NC(=O)[C@H](CCC(=O)O)NC(=O)[C@H](CC(N)=O)NC(=O)[C@H](CO)NC(=O)[C@H](C)N)[C@@H](C)O)C(=O)O | n | n | x | x | x | n
CC(C)(C)/C(O)=C/c1nc2cc(Cl)ccc2oc1=O | n | n | 3.16µM | n | x | n
CC(C)(C)C(=O)/C=C/Nc1ccccc1O | n | n | 14.1µM | n | n | n
CCc1ccc(N2CCN(C(=O)c3ccc4c(c3)OCO4)CC2)cc1 | x | x | n | x | x | n
Cc1cccc(C)c1N1C(=O)CC(N(O)c2ccccc2)C1=O (centres undefined) | n | n | 32µM | n | n | n
O=C(O)c1ccccc1C(=O)NNc1ccc(F)cc1 | n | n | 28µM | n | n | n
COc1ccccc1CNc1nc(-c2ccc(N(C)C)cc2)nc2ccccc12 | n | n | x | n | x | n
O=C(c1ccc(Nc2nccc(-c3cc4ccccc4s3)n2)cc1)N1CCC(N2CCCC2)CC1 | n | n | x | x | x | n
CCn1ccnc1CN(C)Cc1cn(-c2ccccc2)nc1-c1ccc(OC)cc1F | n | n | n | n | n | n
C(=N\Nc1nc2ccccc2[nH]1)/c1ccccc1 | n | n | u | n | n | n
CCC(C)C(NC(=O)OC(C)(C)C)C(=O)NC1COC2CC(n3ccc(=O)[nH]c3=O)OC12 (centres undefined) | n | n | x | x | x | n
SMILES | GLA spleen mod | aGlu spleen mod | GAA glycogen | GLA inh pH 4.5 | GAA inh | N370S GC mod
COCCNc1ncnc2ccc(-c3c(C)noc3C)cc12 | n | n | x | x | x | n
O=C(Nc1cccc(Br)c1)N1CCC(CN2CCCCCC2)CC1 | x | x | n | x | x | x
COc1ccc(-n2cc(C(=O)NCCc3cc(OC)ccc3OC)c3ccccc3c2=O)cc1 | x | x | n | x | x | x
Cc1ccccc1OCCn1cc(/C(N)=N/O)c2ccccc21 | n | n | 31.6µM | n | n | x
O=C(Nc1c(-c2ccccc2)nc2ccc(Cl)cn12)c1cccs1 | n | n | n | n | n | n
COc1ccc(C2C=C3CN(C(=O)OC(C)(C)C)S(=O)(=O)C3CC2OC(=O)c2cccc(C)c2)cc1 (centres undefined) | n | n | x | x | x | n
Cn1c(SCC(=O)CC(=O)Nc2ccccc2)nnc1-c1ccc(O)cc1 | n | n | n | n | n | 14.1µM
